The text below walks through data of ChEMBL document CHEMBL3988442, “University of Dundee, Small-Polar-MMV Screening Library” (2021).

The target in this experiment is Shiga toxin 2 (Escherichia coli O157:H7) (UniProt P09385+P09386). Briefly: E. coli 0.157:H7 Shiga Toxin SOP - stx2 screening assay. Also on record: scale not given: direction of the effect not stated beside the values. The conditions noted are these: 30 µM. Format: functional.
For the compound `Cc1ccc(NS(=O)(=O)c2cc3c(c(C(=O)O)c2)OCCO3)c(F)c1`, the Percent Effect was -5.6%. The value for `CN(Cc1cnccn1)C(=O)c1ccnc(OC2CCC2)c1` was -6.19%. The value for `CSc1ncc(C(=O)N2C[C@H]3CC[C@@H]2CN(Cc2ccccc2)C3)cn1` was -17.1%.

For the compound `O=C1NCC[C@]12CN(Cc1ccoc1)C[C@H]2c1ccccc1`, the Percent Effect is -14.1%. As for `NC(=O)c1cc(C2CCCN(CCCOc3ccccc3)C2)n[nH]1` (stereo not given), the Percent Effect was -26%.

`Clc1ccc(CN2CCCC(Cn3cncn3)C2)c2ncccc12` (stereo not given): the Percent Effect was -50.6%. Turning to `Cc1nc(N2CCN(C(=O)C3CC3)CC2)c2c(n1)c(C)nn2C`, the Percent Effect is -35.4%.

For `Cc1nc(CN2C(=O)C[C@@H]3[C@@H]2CCN3C(=O)C2CCOCC2)cs1`, the Percent Effect was -52.6%. The value for `O=C(NCCc1ccccn1)NC1CCN(c2ncccn2)CC1` was -12.3%. The figure for `CN1C(=O)C[C@@H]2[C@@H]1CCN2S(=O)(=O)Cc1ccccc1` is -4.62%. Turning to `CN(C)C(=O)N1CCC2(CCCN(Cc3cnn(C)c3)C2)C1` (stereo not given), the Percent Effect came out at 0.121%. The figure for `CN(CC(=O)N1CCCN(Cc2cscn2)CC1)c1cnccn1` is -25.9%.

Take `CC(C)c1nc(CN2CCCN(Cc3nnc(C4CC4)o3)CC2)no1`: the Percent Effect is -24.4%. The value for `Cc1cc(C2CCCN2CCCc2nc3ccccc3o2)on1` (stereo not given) was 28.6%. In the case of `CC(C)N1CCN(C(=O)Nc2cnn(CC(N)=O)c2)CC1`, the Percent Effect was -11.9%. On to `CN(C)C(=O)COCc1cncc2c1CCN(Cc1cnn(C)c1)C2`, for which the Percent Effect is -43%.

With `COCCNC(=O)[C@H]1C[C@@H]2CCN(Cc3ccoc3)C[C@H]2O1`, the Percent Effect was -3.8%. The figure for `CC(C)N1CC(C(=O)NCc2ccnc(-n3cccn3)c2)CC1=O` (stereo not given) is -49.1%; for `O=C(c1ccsc1)N1CCOC2(CCN(Cc3cccnc3)CC2)C1` it is -9.41%; for `CC(=O)N(C)c1nc(CN2CCOC(Cn3cccn3)C2)cs1` (stereo not given) it is -10.3%. The figure for `CC(=O)NCCNC(=O)N(C)Cc1ccc2c(c1)OCCO2` is 15.2%; for `Cc1nc(CCC(=O)NC2CCC2)cc(C2CCNCC2)n1` it is -6.49%. The figure for `Cc1nc(C)c(C(=O)NCCNC(=O)c2ccc(F)cc2F)s1` is -16%; for `CN1CC(=O)N(c2ccsc2)CC12CCN(C(=O)c1ccccc1)C2` (stereo not given) it is -3.66%. As for `COC(=O)CCc1c(C)nc2cc(O)nn2c1C`, the Percent Effect was -37.6%. The value for `O=C1OCCN1CCc1nc(-c2cc3c4c(c2)CC(=O)N4CCC3)cs1` was 9.08%.

On to `CC(=O)N1[C@H](CN(C)C)C[C@@H]2CN(C(=O)c3cccc(F)c3)CC[C@@H]21`, for which the Percent Effect was -3.85%.

For the compound `Cc1nnc2n1CCN(C(=O)c1cc(C)n(-c3ccccn3)c1C)C2`, the Percent Effect came out at 32.2%. The figure for `Cn1ncc(C(=O)N2CCCC(n3cccn3)C2)c1C1CC1` (stereo not given) is -7.05%; for `COCCC(=O)N1CCN(C)c2ncccc2C1` it is -19.6%; for `O=S(=O)(C1CC1)N1CCC2(CC1)CC(Oc1cccnc1)CO2` (stereo not given) it is -0.225%.

With `Cc1nc(COCc2cnc3n2CCN(C2CCC2)C3C)cs1` (stereo not given), the Percent Effect was -5.21%.

`Cc1cccc2c1cnn2CCCNC(=O)CCCC(=O)O`: the Percent Effect is -61.8%. The figure for `OCCOCCN1CCCC1c1nc2cc(F)ccc2[nH]1` (stereo not given) is -4.14%.

`O=C(c1ccncc1)N1CCC(O)(Cn2ccc3ccncc32)CC1`: the Percent Effect is -14.9%. The figure for `Cc1cc(C)nc(CCNC(=O)[C@H]2CNC[C@@H](C(=O)N3CCCC3)C2)n1` is -37.4%; for `CCN1CCN(C2CCN(Cc3cc(C)on3)CC2)C1=O` it is -26.8%. Consider `CC(C)(C)c1n[nH]c(C2CN(C(=O)c3ccsc3)CCO2)n1` (stereo not given), for which the Percent Effect is 7.5%. The value for `c1ccc2oc(CCCN3CCCC3Cn3cncn3)nc2c1` (stereo not given) was 7.93%.

With `C=Cc1ccc(C(=O)N2CCCC(Nc3ccc(OC)cc3)C2)cc1` (stereo not given), the Percent Effect was -6.01%.
